Bioassay records (PubChem BioAssay)
This is a sample that favours compounds with a hit; in the whole collection about 2.8% have one here.
FGF22 binding = shifts melting point of recombinant human FGF22; Q9HCT0; recombinant FGF22 thermal shift, SYPRO orange fluorescence; percent of sucrose octasulfate shift, DMSO zero; activity (Tm shift, normalised), % at 9.99 µM; 1.5% of 340,000 active;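 active means mean Tm shift, scaled 0 neutral to 100 positive control, at about 1.3% or above, every replicate too, limit read from the data; inconclusive means no clear call, values can overlap the other calls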
Target sequence (Q9HCT0 whole entry, looked up): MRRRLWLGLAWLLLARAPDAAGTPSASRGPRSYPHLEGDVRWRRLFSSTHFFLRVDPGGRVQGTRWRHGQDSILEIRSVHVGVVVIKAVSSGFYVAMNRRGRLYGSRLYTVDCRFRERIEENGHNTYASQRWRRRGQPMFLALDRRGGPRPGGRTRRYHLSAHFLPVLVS
SIRT5 inh = blocks human SIRT5 desuccinylation of peptide | Q9NXA8 | 1.1% of 330,000 active | AID 652115 | inhibition, % at 15 µM | Purified SirT5, succinyl-peptide AMC, trypsin-coupled fluorescence; in the data active means inhibition above about 15%; inconclusive means no clear call, values can overlap the other calls
Target sequence (Q9NXA8 whole entry, looked up): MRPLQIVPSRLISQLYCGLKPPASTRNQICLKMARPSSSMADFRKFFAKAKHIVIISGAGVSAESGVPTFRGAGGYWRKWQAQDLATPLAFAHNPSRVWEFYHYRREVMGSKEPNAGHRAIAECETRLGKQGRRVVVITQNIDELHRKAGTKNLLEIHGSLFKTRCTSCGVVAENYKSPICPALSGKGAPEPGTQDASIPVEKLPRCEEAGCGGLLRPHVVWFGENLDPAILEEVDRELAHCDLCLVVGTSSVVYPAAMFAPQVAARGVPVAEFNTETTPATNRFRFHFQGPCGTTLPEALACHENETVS
dFosB act-1 = mouse delta FosB homodimer activation. P13346. activation, % at 25 µM. purified delta FosB, TAMRA-CDK5 oligo fluorescence polarization; percent of positive-control signal above neutral wells. 0.99% of 340,000 active;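 active means mean activation above about 17%, with every replicate also reaching it, limit read from the data, passing the limit was not always enough; inconclusive means only one of the two conditions met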
PvdQ acylase = blocks Pseudomonas aeruginosa PvdQ acylase activity. purified PvdQ acylase, fluorescence plate reader. inhibition, % at 10 µM. 0.063% of 340,000 active. AID 488965; in the data active means inhibition above about 30%, passing the limit was not always enough; inconclusive means no clear call, values can overlap the other calls
CDK5 inh = CDK5/p35 (human) kinase inhibition; inhibition, % at 10 µM; Recombinant CDK5/p35, ADP-Glo luminescence, 60 min; 0.01% of 330,000 active;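 active means highest replicate inhibition of at least 50% and at least 75% of replicates reaching 50%; inconclusive means only one of the two criteria met; inactive means both criteria failed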
PglD DTNB = PglD (C. jejuni) enzyme inhibition | purified PglD enzyme, DTNB colorimetric CoA detection | inhibition, % at 12.5 µM | 0.098% of 360,000 active; in the data active means inhibition above about 16%, passing the limit was not always enough; inconclusive means no clear call, values can overlap the other calls
dFosB act-2 = enhances mouse delta FosB homodimer binding to DNA. 2,400 tested, under 10 active. shares compounds with dFosB act-1. activation, % at 24.9 µM. purified delta FosB, TAMRA-CDK5 oligo fluorescence polarization; normalised: neutral wells 0, positive control 100. AID 588690;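 active means highest replicate activation at or above 34% and every replicate reaching that threshold; inconclusive means meets only one of the two criteria; inactive means meets neither criterion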;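 further: higher polarization means more probe DNA bound by delta FosB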
Numbers stand for hits; 0 = inactive; ? = inconclusive; - = not tested or not shown.

SMILES	FGF22 binding	SIRT5 inh	dFosB act-1	PvdQ acylase	CDK5 inh	PglD DTNB	dFosB act-2
COc1ccccc1CNC(=O)/C=C/c1cc2c(cc1Br)OCO2	-	-	45	0	0	0	0
CCN1CCN(C(=O)/C=C/c2ccccc2[N+](=O)[O-])CC1	0	0	0	0	0	-	-
CCn1c(=S)sc2c(=O)n(CC(=O)Nc3ccc(OC)c(Cl)c3)c(C)nc21	0	0	28	0	0	0	0
C[C@@H]1CN([C@H](C)CO)C(=O)c2cccc(NC(=O)Nc3ccc4c(c3)OCO4)c2O[C@@H]1CN(C)C(=O)Nc1ccc2c(c1)OCO2	0	0	-	-	-	0	-
CCOC(=O)c1c(C)n(CC(O)CN(C)C)c2cc(Br)c(OC)cc12 (configuration not stated)	0	0	31	0	0	-	0
Cc1ccc(NC(=O)c2ccc(OC(=O)CCN3C(=O)c4ccccc4C3=O)cc2)cc1	-	-	35.0	0	0	0	0
COc1ccccc1C1CCN(Cc2ccc3ccccc3c2)CC1	0	0	21	0	0	0	0
CC(C)(C)c1nnc(NS(=O)(=O)c2ccc(F)cc2)s1	0	0	0	0	0	0	-
CCOC(=O)c1nn(-c2ccccc2)c(=O)cc1OCC(=O)Nc1cc(C)ccc1OC	0	0	23	0	0	0	0
O=C(O)c1ccccc1OC(C(=O)Nc1cc(Cl)cc(Cl)c1)c1ccccc1 (configuration not stated)	0	0	36	0	0	0	0
C[C@H]1CN([C@@H](C)CO)C(=O)Cc2cc(NS(=O)(=O)c3cn(C)cn3)ccc2O[C@H]1CN(C)S(=O)(=O)c1ccccc1	0	0	-	-	-	0	-
CCN(CC)CCN(C(=O)c1ccc2c(c1)CCCC2)c1nc2c(C)cccc2s1	0	0	29	0	0	0	0
CC(=O)Nc1ccc(SCC(=O)c2c(N)n(Cc3ccccc3)c(=O)n(C)c2=O)cc1	0	0	17	0	0	0	0
Cn1nc(-c2ccc(C(=O)Nc3cccc(Cl)c3)cc2)c2ccccc2c1=O	-	-	40	0	0	0	0
O=C1NCCC12C(=O)Nc1ccccc12 (configuration not stated)	0	-	0	0	0	0	-
O=C(Nc1nccs1)c1cn(-c2ccccc2)nc1-c1ccccc1	-	-	0	0	0	0	-
CCOc1ccc(NC(=S)NC(=O)/C=C/c2ccc(OC)c(OC)c2)c([N+](=O)[O-])c1	-	-	25	0	0	0	0
COc1ccc(CCNC(=O)C(=O)NCc2ccc(Cl)cc2)cc1OC	0	0	42.5	0	0	-	0
CS(=O)(=O)N(Cc1ccc(Cl)cc1)c1ccc(C(=O)N/N=C/c2cc3ccccc3nc2Cl)cc1	-	-	41	0	-	0	0
O=C(N/N=C/c1ccc(-c2cccc([N+](=O)[O-])c2)o1)c1ccccc1O	0	0	21.8	0	0	-	0
C[C@@H]1CN([C@@H](C)CO)C(=O)c2cc(NS(=O)(=O)c3ccccc3)ccc2O[C@@H](C)CCCCO[C@@H]1CN(C)C(=O)CCCN(C)C	0	0	-	-	-	0	-
CC(C)C(=O)Nc1ccc2c(c1)C(=O)N(C)[C@@H]1CC[C@@H](CC(=O)NCc3ccc(F)cc3)O[C@@H]1CO2	0	0	-	-	-	0	-
CS(=O)(=O)c1ccc2nc(NC(=O)c3cc(-c4ccccc4)nn3-c3ccccc3)sc2c1	43	0	29	0	0	0	0
COc1ccc(C#Cc2ccc3c(c2)[C@H]2[C@H](CCN2C(=O)CC2CC2)[C@@H](CO)N3)cc1	0	0	-	-	-	0	-
COc1ccccc1CNC(=O)c1cc2ccccc2o1	0	0	0	0	0	0	-
SMILES	FGF22 binding	SIRT5 inh	dFosB act-1	PvdQ acylase	CDK5 inh	PglD DTNB	dFosB act-2
O=C1COc2ccc(C(=O)COC(=O)c3cc(S(=O)(=O)NCc4ccccc4)ccc3O)cc2N1	0	0	66	0	0	-	0
CCN(CC)CCN(C(=O)c1ccc2c(c1)CCCC2)c1nc2ccc(OC)cc2s1	0	0	23	0	0	0	0
Cc1ccc(NC(=O)CCC(=O)N/N=C/c2ccccc2O)cc1	0	0	0	0	0	0	-
COc1ccc(C(=O)Nc2nnc(SCC(=O)NC3CC3)s2)cc1	0	0	22.4	0	0	0	0
Cc1ccc(S(=O)(=O)NC[C@H]2CC[C@@H]3[C@@H](CN3C(=O)CN(C)C)O2)cc1	-	0	-	-	-	-	-
Cc1ccc(C(=O)OCC(=O)Nc2cc(F)ccc2F)cc1NC(=O)c1ccco1	-	-	31.6	0	0	0	0
CC(=O)Nc1ccc(NC(=O)c2ccc(N(Cc3ccccc3C)S(C)(=O)=O)cc2)cc1	-	0	20.0	0	0	-	0
COCCn1c(N)c(N(Cc2ccccc2)C(=O)c2ccc(-c3ccc(Cl)cc3)o2)c(=O)[nH]c1=O	0	0	23	0	0	0	0
Cc1ccc2nc(-c3ccc(NC(=O)CSCC(=O)O)cc3)sc2c1	0	0	0	0	0	0	-
C=CCn1c(COc2ccccc2F)nnc1SCC(=O)Nc1cc(C)on1	0	-	18	0	0	-	?
CCNC(=O)C[C@@H]1CC[C@@H]2[C@H](COc3ccc(NC(=O)Cc4cccs4)cc3C(=O)N2C)O1	0	0	-	-	-	0	-
COc1ccc(CN(C)C[C@@H]2OCCCC[C@H](C)Oc3ccc(NS(=O)(=O)c4cn(C)cn4)cc3C(=O)N([C@H](C)CO)C[C@H]2C)cc1	0	0	-	-	-	0	-
O=c1c2ccc(Cl)cc2[nH]c(=S)n1Cc1cccnc1	-	-	19.5	0	0	0	0
Cc1ccc(CNC(=O)c2ccc(N3CCC4(CC3)CC(c3cccc(Br)c3)=NO4)c(NC(=O)c3c(Cl)cccc3Cl)c2)cc1	0	-	24	0	0	0	0
CCCNC(=O)Nc1ccc2c(c1)C(=O)N(C)C[C@@H](OC)[C@H](C)CN(C(=O)c1ccccc1F)[C@H](C)CO2	0	0	-	-	-	0	-
COc1ccc(Br)cc1/C=C/C(=O)NC(=S)Nc1ccc(CN2CCOCC2)cc1	0	0	48	0	0	0	0
NS(=O)(=O)c1ccc(CCNC(=O)c2ccc(NC3=NC4CS(=O)(=O)CC4S3)cc2)cc1 (configuration not stated)	-	-	18	0	0	0	0
COc1ccc(OCC(=O)Nc2cc(-c3nn4c(C)nnc4s3)ccc2C)cc1	0	-	0	0	0	0	-
C=CCn1c(C)cc(-c2csc(NC(=O)CCc3nc4ccccc4c(=O)[nH]3)n2)c1C	0	0	0	0	0	0	-
COc1cc(NC(=O)c2cccs2)c(OC)cc1NC(=O)c1cccs1	-	-	0	0	0	0	-
O=C(NC1CCC1)[C@H]1[C@H](CO)[C@H]2Cn3c(ccc(/C=C/c4ccccc4)c3=O)[C@H]2N1Cc1ccncc1	0	0	-	-	-	0	-
Cc1nc2cc(C(=O)OCC(=O)NC34CC5CC(CC(C5)C3)C4)ccc2n1-c1ccccc1	-	-	65	0	0	0	0
C[C@@H]1CN([C@H](C)CO)C(=O)c2cc(NC(=O)c3ccncc3)ccc2O[C@H]1CN(C)S(=O)(=O)c1cn(C)cn1	0	0	-	-	-	0	-
COc1ccc(-c2nc(CS(=O)(=O)CC(=O)Nc3ccc(Cl)cc3)c(C)o2)cc1	0	0	45	0	0	0	0
COc1ccc(S(=O)(=O)Nc2cccc3c2O[C@@H](CN(C)S(=O)(=O)c2ccc(C)cc2)[C@H](C)CN([C@@H](C)CO)C3=O)cc1	0	-	-	-	-	0	-
CCOc1ccccc1-c1nc(-c2ccc(NC(=O)Cc3ccc(OC)cc3)cc2)no1	-	-	25	0	0	0	0
COc1ccc(/C=C/C(=O)NC(=S)Nc2ccc(S(N)(=O)=O)cc2)cc1OC	0	0	46.6	0	0	0	0
